Source: PubChem BioAssay AID485 (The Scripps Research Institute Molecular Screening Center, 2006)
The campaign covered roughly 170,000 compounds. About 460 (0.27%) were called active.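 Rule for the calls: active = inhibition above the plate cutoff, the mean inhibition of test wells on that plate plus 3 SD (cut at about 28% in these data); inactive = the rest.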 The list comes from a sample in which actives are over-represented; it also holds similar structures and randomly drawn compounds.

target: Sphingosine 1-phosphate receptor 3 (Homo sapiens) (UniProt Q99500); assay: S1P3 receptor antagonists, primary screen, cell-based (AID 485); conditions: CHO S1P3 NFAT-BLA reporter, FRET fluorescence, antagonist mode; at 4.98 µM; stronger effect = higher value;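 note: cells challenged with S1P at its EC80 of 0.8 µM; blue over green emission ratio from cleaved BLA substrate after 4 h stimulation; 0% = S1P-stimulated wells and 100% = unstimulated DMSO-only wells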
Sequence (Q99500 whole entry, looked up): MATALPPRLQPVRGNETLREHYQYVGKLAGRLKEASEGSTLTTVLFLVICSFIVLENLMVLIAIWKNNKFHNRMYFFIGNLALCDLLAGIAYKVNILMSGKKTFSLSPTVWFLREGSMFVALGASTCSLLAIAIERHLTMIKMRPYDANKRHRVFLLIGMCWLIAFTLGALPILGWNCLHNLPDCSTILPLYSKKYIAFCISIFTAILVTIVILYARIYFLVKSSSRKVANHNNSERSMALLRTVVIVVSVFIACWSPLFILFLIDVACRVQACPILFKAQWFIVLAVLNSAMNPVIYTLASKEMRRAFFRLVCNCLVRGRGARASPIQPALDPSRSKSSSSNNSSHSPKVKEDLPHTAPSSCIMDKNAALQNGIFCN

inhibition, inactive:
Cc1ccc(S(=O)(=O)N(C)C)cc1NC(=O)c1n[nH]c(=O)c2ccccc12 -6.86%
CN1C=CC=C/C1=C1\SC(=S)N(Cc2ccccc2)C1=O -8.73%
CC(C)c1cc(NCc2ccccn2)n2c(nc3ccccc32)c1C#N -17.9%
CC(C)N(Cc1ccccc1)C(=O)COC(=O)c1cnccn1 -8.02%
O=C(CCNc1n[nH]c(=O)[nH]c1=O)N/N=C\c1ccc(Br)cc1 7.68%
COc1ccc(C)cc1NC(=O)C(OC(=O)c1cccc(S(=O)(=O)N(C)c2ccccc2)c1)c1ccccc1 (stereo not drawn) -3.14%
CC(C)Oc1ccc(CCC(=O)NNC(=S)NCc2ccccc2)cc1 11.1%
Cc1nc2ccccn2c1C(=O)NN=C1CCN(C)CC1 5.25%
COc1ccc(C)cc1NC(=O)c1ccc(-c2ccc(C(C)=O)cc2)o1 -2.68%
COc1ccc(N2CCN(C(=S)Nc3ccc(S(N)(=O)=O)cc3)CC2)cc1 6.19%
Cc1ccc(NC(=O)NNC(=O)c2sccc2-n2cccc2)cc1 8.38%
O=[N+]([O-])c1cccc(/C([O-])=C(/C(=S)Nc2ccccc2F)[n+]2ccccc2)c1 -11.5%
O=C(/C=C/c1ccc(Cl)cc1)Nc1ccc(S(=O)(=O)Nc2ncccn2)cc1 -1.53%
O=C(c1cc(COc2c(F)cccc2F)on1)N1CCSCC1 10.4%
COc1ccc(-n2ncc3c(N4CCc5ccccc54)ncnc32)cc1 13.4%
Cc1cc(N/N=C/c2ccccc2F)c2ccccc2n1 -3.58%
Brc1ccc(-c2nn[nH]n2)cc1 -7.13%
O=C(Cc1ccccc1)NCc1ccc(F)cc1 -11%
CCN(CC)c1ccc2c(Nc3ccccc3)c(C=O)c(=O)oc2c1 6.07%
COc1ccc(NS(=O)(=O)c2ccc(Oc3c(C#N)cccc3C#N)cc2)cc1 1.93%
Cc1cc(C)n(CC(C)NCc2c(C(=O)N3CCOCC3)nc3c(C)cccn23)n1 (stereo not drawn) 16%
O=C(Nc1ccc(N2CCN(C(=O)c3ccccc3)CC2)c(Cl)c1)c1ncn[nH]1 7.3%
CCOc1cc(N2CCOCC2)c(OCC)cc1NC(=O)c1ccc(C)s1 2.86%
CCOC(=O)C1=C(C)NC(C)=C(C(=O)OCC)C1c1ccccn1 -28.6%
CC1=NNC(=O)C1CC(=O)N/N=C/c1ccncc1 (stereo not drawn) -24.4%
CCCN(CCC)CC(O)COc1ccccc1C(=O)Nc1ccccc1 (stereo not drawn) -9.63%
COc1ccc(NC(=O)CN2C(=O)CSC2=O)cc1 4.71%
Nc1nc(SC23CC4CC(CC(C4)C2)C3)ns1 -0.08%
CCOC(=O)c1c(C)[nH]c(C2=NNC(=NC(C)COC)SC2)c1C (stereo not drawn) -26%
C/C(=N\OC(=O)c1ccccc1)c1c(C)nc2cc(C)ccn12 -11.2%
COc1ccc(NC(=S)NCCNC(C)=O)cc1 12.8%
Cc1c(NC(=O)CSc2nnnn2-c2ccc(C(=O)O)cc2)c(=O)n(-c2ccccc2)n1C 7.84%
CCOc1cc(NS(=O)(=O)c2ccc(OC)cc2)c(OCC)cc1NC(C)=O -10.8%
O=C(NCC(c1cccs1)N1CCOCC1)c1cc(-c2ccccn2)nc2ccccc12 (stereo not drawn) -2.5%
CCn1c(-c2cccnc2Cl)nc2cc(C)c(C)cc21 -10.7%
C=CCOC(=O)C1=C(C)N=C2SCCC(=O)N2C1/C=C/c1ccccc1OC (stereo not drawn) -1.87%
COC(=O)N(NC(=O)C(O)(C(C)C)C(C)C)c1ccccc1 11%
COc1ccc(CCNC2=CC(=O)CC(C)(C)C2)cc1 -7.01%
CCN1/C(=C/c2ccc3ccc(C)cc3[n+]2CC)Sc2ccccc21 25.1%
O=C(CCCl)Nc1ccc(S(=O)(=O)NCc2ccco2)cc1 -8.65%
CCC(C)N(C(=O)COC(=O)C1C(C(=O)OC)=C(C)NC(C)=C1C(=O)OC)C1CCS(=O)(=O)C1 (stereo not drawn) -2.76%
CCOC(=O)C1=C(C)NC(=O)NC1c1ccccc1 (stereo not drawn) -9.13%
C[C@@H](NC(=O)OC(C)(C)C)c1nnc(S(=O)(=O)Cc2ccccc2)o1 -3.71%
COC(=O)CSc1nccc(-c2cccs2)n1 -15.2%
CCOC(=O)c1cn(CC)c2cc(F)c(F)cc2c1=O 1.3%
Nc1cc(C(F)(F)F)ccc1N1CCOCC1 8.92%
O=C(N/N=C/c1c[nH]c2ccccc12)c1cc2ccccc2o1 -11.5%
CCOc1cnc(-c2c(-c3ccccc3Cl)noc2C)o1 -6.23%
CCCN(c1ccc(C)cc1)c1nc(=O)c2cccnc2s1 -4.79%
COc1cc(NS(=O)(=O)c2ccc(NC(=O)c3ccc(S(=O)(=O)N4CCCCC4)cc3)cc2)ncn1 -13.9%
O=S(=O)([N-]c1nc2ccccc2nc1-[n+]1ccc(Cc2ccccc2)cc1)c1ccc(Br)s1 0.71%
O=C(O)CSCc1nc2ccccc2s1 -27.1%
COc1ccc(CN2C(=O)C(C)S/C2=N/N=C/c2ccco2)cc1 (stereo not drawn) -5.66%
CCOC(=O)C1=NOC(Cn2cc(C(C)=O)c(=O)[nH]c2=O)C1 (stereo not drawn) -0.07%
CC(C)NC(=O)/C(C#N)=C\c1ccc(N(C)C)c(Br)c1 -16.2%

inhibition, active:
CC(C)Oc1ccccc1C(=O)NC(CO)C(=O)O (stereo not drawn) 28.6%
Nc1ccc(SCCN2C(=O)c3ccccc3C2=O)cc1 91.7%
Nc1c(C(=O)c2cccs2)sc2nsc(SCCN3CCCCC3)c12 28.7%
Cc1ccc(NC(=O)CN(C)CC(=O)Nc2cccc(F)c2)cc1[N+](=O)[O-] 29.9%
CNC(=O)Nc1cc(C(C)(C)C)no1 92.8%
CCOC(=O)CC1C(=O)NCCN1c1nc2c(C)cccn2c(=O)c1/C=C1\SC(=S)N(C(C)CC)C1=O (stereo not drawn) 29.7%
O=C(N/N=C/c1coc2ccccc2c1=O)c1cc2ccccc2o1 30.4%
CCOC(=O)C1=C(C)N=C2c3ccccc3C(=O)C2C1c1ccc(Br)cc1 (stereo not drawn) 60%
